Experiment in all cases: NCI-60 one-dose screen, 48 h (100 = growth as untreated, 0 = no growth, -100 = all killed)
What all share (details): 10 µM unless noted

Assay [1] concerns NCI-H23 lung.
Assay [2] concerns NCI-H226 lung.
Assay [3] relates to NCI-H322M lung.
For assay [4], the system named is HOP-62 NSCLC.
The subject of assay [5] is NCI-H460 lung.
The subject of assay [6] is HOP-92 NSCLC.
In assay [7] the test system is NCI-H522 lung.
Assay [8] has as its system A549/ATCC NSCLC.
For assay [9], the system named is 786-0 renal.
Assay [10] deals with COLO 205 colon.

This is part of a sample that, as a whole, favours compounds with a hit. Of some 83,000 tested, about 20% had one in any assay.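 Plates (96-well) were seeded with cells, treated with compound at one concentration, and incubated for 48 hours before percent growth was determined.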 Values without a mark were called inactive. Activity calls are given as the source filed them. Rule for the calls: active = growth percent below 10; inactive = the rest.

Consider `N#Cc1c(N)nc2c(c1N)C(c1ccc(Cl)cc1)C1=C(CCCC1=O)N2c1sc2c(c1C#N)CCCC2` (stereo not given), for which the growth in assay [1] was 91.2%; in [2], 89.2%; in [3] it was 83.5%; in assay [4], 80%; in [5] it was 97.3%; in assay [6] it was 62%. The growth in assay [7] was 84.3%; in assay [8] it was 90.1%; in [9], 80.1%; in [10], 96.2%.

With `Oc1ccc(Cl)cc1Sc1cc(Cl)ccc1O`, the growth in assay [1] is 93.3%; in assay [2], 88.4%; in [3] it was 115%; in assay [4], 98.4%; in assay [5], 107%; in [6], 63.6%. In addition, the growth in assay [7] is 81.6%; in [8] it was 95.5%; in [9], 110%; in [10], 105%.

Regarding `COc1ccc(C2=NN(C(=O)COc3ccc(Cl)cc3)C(O)(c3cc(F)c(Cl)cc3Cl)C2)cc1` (stereo not given), the growth was 96.3% in assay [1]; 109% in assay [2]; 83.4% in assay [3]; 61.8% in assay [4]; 109% in assay [5]; 39.4% in [6]. For the same compound, the growth in assay [7] is 79.5%; in assay [8] it was 96.4%; in assay [9], 82%; in assay [10], 101%.

For the compound `Cc1c(Cl)ccc2c(C(=O)Cl)cc(-c3ccccc3)nc12`, the growth in assay [1] is 98.8%; in assay [2] it was 90.8%; in assay [3] it was 103%; in [4], 85.4%; in assay [5], 98.2%; in assay [6] it was 93.5%. Moreover, the growth in assay [7] was 95.1%; in assay [8] it was 92.9%; in assay [9], 97.1%; in assay [10], 111%.

Take `COc1cc(CN(c2ccc(Cl)cc2)C2OC(=O)c3ccccc32)cc(OC)c1OC` (stereo not given): the growth in [1] is 77.2%; in [2], 78.9%; in assay [3] it was 88.8%; in assay [4] it was 44.8%; in assay [5], 57.4%; in assay [6], 69.1%. Besides, the growth was 35% in assay [7], 39.7% in assay [8], 71% in assay [9] and 61.9% in [10].

Take `C=C1C(=O)O[C@H]2[C@H]1CC/C(COC(=O)OC/C1=C/CC[C@@]3(C)O[C@H]3[C@H]3OC(=O)[C@@H](CN(C)C)[C@@H]3CC1)=C\CC[C@@]1(C)O[C@@H]21`: the growth in assay [1] is 47.6%; in [2], -49.6% (active); in assay [3], 88%; in [4], 89.2%; in assay [5], 80.1%; in [6] it was -51.8% (active). Further, the growth in assay [7] is -48.5% (active); in assay [8], 73.4%; in assay [9], -49.7% (active); in assay [10] it was -43.2% (active).

As for `Cc1cc(Nc2ccc(Cl)c(Cl)c2)nc(N)n1`, the growth in [1] was 89.5%; in assay [2], 92%; in [3], 110%; in [4], 98.3%; in [5], 94.3%; in assay [6] it was 97.7%. For the same compound, the growth in [7] is 78.3%; in assay [8] it was 71.8%; in [9] it was 78.9%; in [10], 107%.

`NS(=O)(=O)c1ccc(-n2nc(-c3ccc(Cl)cc3)ccc2=O)cc1`: the growth was 91.1% in assay [1]; 103% in assay [2]; 110% in [3]; 94.3% in [4]; 98% in assay [5]; 90.9% in assay [6]. The growth in assay [7] was 16%; in assay [8], 95.4%; in [9] it was 92.9%; in [10], 113%.

`COc1ccc(C2CC(c3cc(Cl)c(C)cc3OC)=NN2c2ccc(S(N)(=O)=O)cc2)cc1OC` (stereo not given): the growth was 75.8% in [1]; 81.3% in assay [2]; 104% in [3]; 87.8% in assay [4]; 89.8% in assay [5]; 101% in assay [6]. Further, the growth is 74.3% in assay [7], 73.2% in [8], 92.3% in [9] and 101% in assay [10].

Regarding `O=S(=O)(CCN1CCOCC1)Nc1cc(-c2ccc3ncnc(Nc4ccc(F)c(Cl)c4)c3c2)cnc1Cl`, the growth in [1] is 28%; in [2] it was 26.9%; in assay [3] it was 0.347% (active); in [4], -0.609% (active); in assay [5], 14.8%; in [6], -20.8% (active). For the same compound, the growth in [7] was 17.2%; in assay [8] it was 10.3%; in [9], 8.06% (active); in [10], -6.12% (active).

With `CC(=O)N1N=C(CCC(=O)c2nc3ccc([N+](=O)[O-])cc3[nH]2)OC1c1ccc(O)cc1` (stereo not given), the growth was 93.2% in assay [1]; 101% in [2]; 99% in assay [3]; 91.2% in assay [4]; 103% in assay [5]; 118% in assay [6]. Besides, the growth is 51.3% in [7], 106% in assay [8], 106% in [9] and 92.3% in assay [10].

Take `CN(CCNCc1ccccn1)CCNCc1ccccn1`: the growth is 18.2% in [1]; -63.6% (active) in [2]; 9.06% (active) in assay [3]; 4.07% (active) in [4]; -7.2% (active) in assay [5]; -7.3% (active) in assay [6]. The growth is 18.9% in assay [7], 0.123% (active) in assay [8], -3.78% (active) in assay [9] and -5.61% (active) in assay [10].

Regarding `O=C1OC(N(Cc2ccc(Cl)cc2)c2ccccc2)c2ccccc21` (stereo not given), the growth in assay [1] is 99.7%; in [2] it was 92.9%; in [3], 89.6%; in [4], 88.9%; in assay [5], 111%; in assay [6], 100%. In addition, the growth in assay [7] is 65.8%; in assay [8] it was 90.5%; in assay [9], 91%; in assay [10], 104%.

In the case of `CN(C)CC/C=C1\c2ccccc2Sc2ccc(Cl)cc21`, the growth in [1] is 80%; in assay [2], 102%; in assay [3], 72.1%; in [4] it was 75.6%; in assay [5], 77.2%; in assay [6] it was 36.7%. In addition, the growth in assay [7] was 67.5%; in assay [8], 74.9%; in [9], 58.2%; in [10] it was -40.1% (active).

Values taken from PubChem BioAssay (NCI).
